Compound activity as filed in PubChem BioAssay.
LDHA inh: qHTS assay for inhibitors of human lactate dehydrogenase. purified LDHA, NADH/diaphorase-resazurin fluorescence; active compounds read low. activity change, % (values are at about 110 or 230 µM). 480,000 compounds, 0.15% hits. L-lactate dehydrogenase A chain (Homo sapiens), P00338; in the data active = activity change below about -30%; inconclusive = mostly about -25% to -30%;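 also: plate controls were DMSO wells for no effect and wells without enzyme for full effect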
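Remaining NADH was detected by diaphorase (0.133 mg/mL) converting 37 µM resazurin to fluorescent resorufin, read at 0 and 20 minutes. The preceding 5-minute room-temperature reaction used 2 nM LDHA, 0.2 mM sodium pyruvate and 0.06 mM NADH at pH 7.4.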
KCNH2 3.1 block: qHTS for Inhibitors of KCHN2 3.1: Mutant qHTS | 340,000 compounds, 0.95% hits | activity change, % (tested at about 1.8 µM) | Potassium voltage-gated channel subfamily H member 2, brain isoform KCNH2 3.1 (human) | U2OS KCNH2 3.1, thallium flux FluxOr; active compounds read low | AID 720553, 2013;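 active = maximum activity change below -70%; inconclusive = maximum activity change from -70% to -50%; inactive = maximum activity change above -50%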;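 also: thallium influx rate constant from kinetic fluorescence after stimulation buffer; % is scaled to controls: 0 for no effect and ±100 for the full control effect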
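FluxOr-based Tl+ influx in U2OS cells transduced with KCNH2 3.1 virus; rate constants normalized to DMSO controls.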
KCNH2 WT inh: qHTS for Inhibitors of KCHN2 3.1: Wildtype qHTS. Voltage-gated inwardly rectifying potassium channel KCNH2 (Homo sapiens), Q12809. U2OS, BacMam KCNH2, thallium flux FluxOr; active compounds read low. activity change, % at 1.84 µM. 340,000 compounds, 0.37% hits. AID 720551, 2013;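 active = maximum activity change below -70%; inconclusive = maximum activity change between -70% and -50%; inactive = maximum activity change above -50%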; also: % is scaled to controls: 0 for no effect and ±100 for the full control effect
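U2OS cells were transduced with wild-type KCNH2 virus (2.03 x 10^8 / mL) for 4 h at room temperature, then cultured overnight at 37 C. Thallium flux was read with FluxOr dye. Rate constants were normalized to DMSO controls.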
12-LOX inh: Primary qHTS assay for inhibitors of human arachidonate 12S-lipoxygenase (ALOX12): Round 2; Polyunsaturated fatty acid lipoxygenase ALOX12 (Homo sapiens), P18054; purified 12hLO, xylenol orange hydroperoxide absorbance; Potency, µM (titrated, usually from 108 µM), for the others: at the top dose activity change, negative = inhibition, most hits filed as inhibitors; 580,000 compounds, 1.1% hits; active = well fitted inhibition curve with a large enough effect; inconclusive = small, poorly fitted or top-dose-only effect, or another doubt; inactive = no such curve, though single readings can be large or run the other way; also: potency is read from the fitted curve at half-maximal effect; % is scaled to controls: 0 for no effect and ±100 for the full control effect
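Hydroperoxide product was detected by ferrous iron/xylenol orange as the 573 to 405 nm absorbance ratio. Arachidonic acid at 40 uM (final) was turned over for 30 min at room temperature by 150 nM human 12hLO, pH 7.0 Hepes buffer, after 15 min compound preincubation.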
ClpP mod: qHTS Assay for Activators of ClpP; ATP-dependent Clp protease proteolytic subunit (Bacillus subtilis (strain 168)), P80244; purified B. subtilis ClpP, FRET peptide cleavage, 20 min; Potency, µM (titrated, usually from 57.5 µM), without a hit: at the highest dose activity change, negative = active; 340,000 compounds, 1.9% hits; active = well fitted falling curve with a large enough effect; inconclusive = small, poorly fitted or top-dose-only effect; inactive = no such curve, though single readings can be large or run the other way; also: potency is read from the fitted curve at half-maximal effect; the source files actives as falling curves though it sought activators and does not explain the sign; nearly all actives have a fitted effect of over 65% in size
Target sequence (P80244 whole entry, looked up): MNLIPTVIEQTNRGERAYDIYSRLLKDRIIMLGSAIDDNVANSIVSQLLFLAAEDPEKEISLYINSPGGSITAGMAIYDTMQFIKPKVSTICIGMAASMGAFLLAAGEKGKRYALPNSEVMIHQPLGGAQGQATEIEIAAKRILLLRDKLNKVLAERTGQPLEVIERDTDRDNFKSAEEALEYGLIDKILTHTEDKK
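Buffer: 100 mM Tris/HCl pH8, 100 mM KCl, 0.05% low protease BSA, 2.5% glycerol, 0.01% Tween-20. ClpP 10 microg/mL final; 20 min RT; delta FRET normalized to ADEP and DMSO controls.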
BCR signal inh: qHTS Assay to Find Inhibitors of Chronic Active B-Cell Receptor Signaling. ABC-DLBCL IkBa-CBG/CBR reporter, luminescence ratio, 4 h. Potency, µM (doses to about 46.1 µM), inactives show top-dose activity change, negative = inhibition, most hits filed as inhibitors. 340,000 compounds, 0.05% hits. AID 493014, 2011; active = well fitted inhibition curve with a large enough effect in the signal ratio, with a control signal flat, not every such curve was filed as active; inconclusive = small, poorly fitted or top-dose-only effect, or effect the other way, or a change in a side signal; the % refers to the signal ratio;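 also: potency is read from the fitted curve at half-maximal effect; plate controls were basal doxycycline-induced cells for no effect and cells given 10 µM MG132 for full effect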
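Doxycycline induced both beetle luciferases in TMD8 lymphoma cells; IKK-driven degradation limits the IkappaBalpha-fused green signal, while red luminescence normalises for cell number and nonspecific effects. Compounds tested up to 46 uM, 4 hrs.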
* hit, by the source's call; ! = not active in a repeat; [ ] = another dose, or the depositor's remark. This is a sample that favours compounds with a hit; in the whole collection about 3% have one here.

O=C(Nc1c(Cl)cc(Cl)cc1-c1nc2ccccc2s1)c1ccc(Br)o1 was read as LDHA inh -6, KCNH2 3.1 block -17, KCNH2 WT inh -14, 12-LOX inh inconclusive, ClpP mod 25µM* and BCR signal inh 18%.
`NNS(=O)(=O)c1ccc2c(c1)Cc1cc(S(=O)(=O)NN)ccc1-2` gave LDHA inh -35*, KCNH2 3.1 block -11, KCNH2 WT inh 4, 12-LOX inh inconclusive and BCR signal inh 2%.
CCOc1ccc2[nH]c(C)c(CN3CCN(CC)CC3)c(=O)c2c1 was read as LDHA inh -3, KCNH2 3.1 block -8, KCNH2 WT inh 7, 12-LOX inh -8%, ClpP mod 16µM* and BCR signal inh 4%.
COc1ccc(N(CC(=O)N2CCN(Cc3ccc4c(c3)OCO4)CC2)S(=O)(=O)c2ccc(F)cc2)cc1 was read as LDHA inh -6, KCNH2 3.1 block -86*, KCNH2 WT inh -44, 12-LOX inh -15%, ClpP mod -1% and BCR signal inh inconclusive.
`CN(C)C(=O)c1ccc(-c2cc(-n3ccnc3)ncn2)cc1` gave 12-LOX inh 25µM*.
`CCCCn1nc(C(=O)NCCNS(=O)(=O)c2cc(C)ccc2C)c2ccccc2c1=O` gave LDHA inh -23 and 12-LOX inh 2%.
Screening O=C(CCC1N=C2c3ccccc3N=C(SCC(=O)Nc3cccc(Cl)c3)N2C1=O)NCc1ccco1 (stereo not given) returned LDHA inh 0, 12-LOX inh 2% and ClpP mod -18%.
For Cc1cnc(C)c(N2CCN(Cc3cn(C)nc3-c3cccc(Cl)c3)CC2)n1 the results were LDHA inh -2, KCNH2 3.1 block -115*, KCNH2 WT inh 22, 12-LOX inh -6%, ClpP mod -26% and BCR signal inh inconclusive.
For COCCNc1cc(C)nc2cc(-c3ccc(C)cc3)nn12 the results were LDHA inh -3, KCNH2 3.1 block 3, KCNH2 WT inh 1, 12-LOX inh -13% and BCR signal inh inconclusive.
Screening CCn1c(C(=O)NCc2ccc(F)cc2)cc2oc3ccccc3c21 returned LDHA inh -5, 12-LOX inh -17% and ClpP mod 4%.
Screening CC(C)c1nnc2sc(/C=C/c3ccc4c(c3)OCO4)nn12 returned LDHA inh -8 and 12-LOX inh -4%.
For COc1cccc(CN2CCC3(Cc4ccccc4NC3=O)C2)c1 (stereo not given) the results were 12-LOX inh 40µM*.
Screening COc1ccc(Cl)cc1NC(=O)COc1ccccc1O returned LDHA inh -1 and 12-LOX inh inconclusive.
`CC(C)C(NC(=O)c1ccoc1)c1ccc(F)cc1` (stereo not given) gave LDHA inh 13 and 12-LOX inh inconclusive.
Screening S=c1[nH]nc(CSCc2ccccc2Cl)n1C1CCCCC1 returned LDHA inh -4, KCNH2 3.1 block 6, KCNH2 WT inh 3, 12-LOX inh 45µM*, ClpP mod -3% and BCR signal inh -3%.
For CC(NC(=O)c1ccc2c(c1)NC(=O)CCS2)c1ccncc1 (stereo not given) the results were LDHA inh 2 and 12-LOX inh 8.9µM*.
`Oc1cccc(C(=S)N2CCCCC2)c1` gave LDHA inh -11, KCNH2 3.1 block -146*, KCNH2 WT inh -4, 12-LOX inh inconclusive and BCR signal inh 8%.
For O=c1c(Cl)c(NCCO)ncn1-c1ccccc1 the results were LDHA inh -4, KCNH2 3.1 block 7, KCNH2 WT inh 4, 12-LOX inh 0%, ClpP mod 28µM* and BCR signal inh 6%.
Screening COc1ccc(C)cc1NC(=O)CCS(=O)(=O)c1cc2c3c(c1)CCN3C(=O)CC2 returned LDHA inh -5, 12-LOX inh 18µM* and ClpP mod 0%.
COc1ccccc1CNCC(c1ccccc1)c1ccccc1 was read as 12-LOX inh 2.5µM* and BCR signal inh inconclusive.
For COc1cc(-n2cnnn2)ccc1S(=O)(=O)N1CCOCC1 the results were LDHA inh 0, KCNH2 3.1 block -144*, KCNH2 WT inh -106*, 12-LOX inh -1%, ClpP mod -2% and BCR signal inh 4%.
`COC(=O)C1=CN(C2CC2)C=C(C(=O)OC)C1c1ccccc1OC` gave LDHA inh 2, KCNH2 3.1 block 5, KCNH2 WT inh -7, 12-LOX inh inconclusive, ClpP mod 32µM* and BCR signal inh inconclusive.
For COCCNC(=S)N/N=C(\C)CCc1ccc2c(c1)OCO2 the results were LDHA inh -2, KCNH2 3.1 block 5, KCNH2 WT inh -5, 12-LOX inh 282% and BCR signal inh 20µM*.
`CCNC(=O)N1CCCCCNC(=O)[C@@H]2CCCC[C@@H]21` gave 12-LOX inh 31%.
For CCOc1ccc(Cn2c(-c3ccc(OCC)c(OC)c3)nc3ccccc32)cc1OC the results were LDHA inh 1, 12-LOX inh -18% and ClpP mod -10%.
For O=C(NNS(=O)(=O)c1ccc([N+](=O)[O-])cc1)C(=O)Nc1cccc(C(=O)O)c1 the results were LDHA inh -1, KCNH2 3.1 block 14, KCNH2 WT inh -112*, 12-LOX inh inconclusive, ClpP mod -11% and BCR signal inh inconclusive.
Screening Cc1ccc(C2CC(=O)N3CN(Cc4ccco4)CSC3=C2C#N)cc1 (stereo not given) returned LDHA inh 27, KCNH2 3.1 block -5, KCNH2 WT inh -5, 12-LOX inh 6.3µM*, ClpP mod -1% and BCR signal inh -7%.
CC(=O)Nc1ccc(NC(=O)C2CCN(c3ccc(C(F)(F)F)cn3)CC2)cc1 was read as LDHA inh -4, KCNH2 3.1 block 8, KCNH2 WT inh 7, 12-LOX inh 3% and BCR signal inh -5%.
